Measurements published in PubChem BioAssay (NCI).
The panel holds about 83,000 compounds, 20% with a hit somewhere; the sample as a whole holds those more often.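 Results are percent growth after 48 hours of single-concentration exposure. 100 means growth as in untreated cells, lower positive values show inhibition; negative values down to -100 show cell death.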 Values without a mark were called inactive. Active and inactive are the calls of the source. The calls were made as follows: active = growth percent below 10; inactive = the rest.

Legend:
Test in all cases: NCI-60 one-dose screen, 48 h (100 = growth as untreated, 0 = no growth, -100 = all killed)
Conditions in all cases: 10 µM unless noted
DU-145 prostate = tested on: DU-145 prostate
K-562 leukemia = tested on: K-562 leukemia
MALME-3M melanoma = tested on: MALME-3M melanoma
MDA-MB-231 breast = tested on: MDA-MB-231 breast
RXF 393 renal = tested on: RXF 393 renal
SF-268 CNS = tested on: SF-268 CNS
SF-295 CNS = tested on: SF-295 CNS
SF-539 CNS = tested on: SF-539 CNS
UACC-257 melanoma = tested on: UACC-257 melanoma
M14 melanoma = tested on: M14 melanoma

Compound	growth (DU-145 prostate)	growth (K-562 leukemia)	growth (MALME-3M melanoma)	growth (MDA-MB-231 breast)	growth (RXF 393 renal)	growth (SF-268 CNS)	growth (SF-295 CNS)	growth (SF-539 CNS)	growth (UACC-257 melanoma)	growth (M14 melanoma)
COc1ccc(/C=N\NC(=O)c2cnn(CC(O)c3ccccc3)c2N)cc1OCc1ccc(Cl)cc1 (stereo not given)	55.3%	60.2%	65.2%	67%	41.8%	91.6%	56.9%	69.4%	85%	68.4%
NC1C2CCC1CN(c1cnc(C(=O)Nc3cc(F)cc4cccnc34)cn1)C2 (stereo not given)	71.2%	3.9% (active)	49.5%	39.4%	61.6%	73.5%	76.3%	64.6%	98.3%	48.4%
CCOP(=O)(OCC)OC[C@]12CC[C@@H](C)[C@H](C)C1C1=CC[C@@H]3[C@@]4(C)CCCNC(C)(C)[C@@H]4CC[C@@]3(C)[C@]1(C)CC2 (stereo not given in full)	1.04% (active)	-59.7% (active)	20%	39%	16.6%	37.4%	18.6%	60.2%	13.4%	-65.7% (active)
COc1ccc2sc(NC(=O)CCCCCCNC(=O)C(O)(O)C(F)(F)F)nc2c1	4.67% (active)	11.2%	20.7%	20%	-47.6% (active)	-0.601% (active)	-37.1% (active)	6.85% (active)	12.5%	13.4%
CC(C)(C)c1cc(NC(=O)Nc2ccc(-c3cn4c5c(sc4n3)CCc3c[nH]cc3-5)cc2)no1	32.6%	1.04% (active)	0.464% (active)	30.3%	-24.4% (active)	32.7%	-56.5% (active)	-4.46% (active)	32.3%	6.95% (active)
CCCCN1C(=O)/C(=c2\sc3n(c2=O)C2C(NN=3)N(CC)C(=O)N2CC)c2cc(C)ccc21 (stereo not given)	98.7%	79.8%	89.3%	79.5%	61.2%	87%	99.6%	67%	98.7%	107%
Brc1ccc(-c2cc(-c3ccc4c(c3)OCCO4)n[nH]2)s1	39.8%	12.4%	45.8%	41.9%	32%	62.4%	18.4%	23.5%	75.1%	21.3%
Cn1cc(-c2nnc(N)nc2-c2c[nH]c3ccc(F)cc23)c2cc(Br)ccc21	37.8%	6.36% (active)	41.7%	47.3%	-12.7% (active)	39.7%	9.61% (active)	7.43% (active)	50.9%	-6.09% (active)
O=C(NCCNc1cc(-c2cn(-c3ccccc3)nc2-c2cccc(O)c2)ccn1)Nc1cc(C(F)(F)F)cc(C(F)(F)F)c1	106%	86.9%	90.6%	92.9%	86.7%	88.8%	89.8%	89.3%	101%	89%
Brc1cccc(-c2cc(-c3cnc4c(c3)OCCO4)n[nH]2)c1	70.4%	16.6%	37%	68.8%	47.9%	76.5%	51.5%	47.6%	73.2%	27.1%
CC(C)=CCC[C@](C)(O)[C@H]1CC[C@]2(C)[C@@H]1CC[C@@H]1[C@@]3(C)CC[C@H](N)C(C)(C)[C@@H]3CC[C@]12C	72.2%	-41.2% (active)	107%	85.4%	53.2%	86%	93.2%	87.9%	94%	92.9%
COC(=O)CNC(=O)c1cccc(-c2cc(=O)c3c(OC)c(OC)c(OC)cc3o2)c1	108%	125%	95.2%	101%	99.4%	101%	101%	103%	103%	103%
CN1CCN(CCCCCC(=O)Nc2nc(-c3cccc(NS(=O)(=O)c4cccc5c(N(C)C)cccc45)c3)cs2)CC1	84.8%	7.02% (active)	17.5%	68.8%	50.9%	90.9%	35.6%	58.2%	42.7%	-28.7% (active)
CC[C@]12C=CCN3CC[C@@]4(c5ccc(OC)cc5N(C)[C@H]4[C@@](O)(C(=O)OC)[C@@H]1OC(=O)CCN1CCc4ccccc4C1)[C@@H]32	106%	75.4%	89.2%	84.9%	-95.9% (active)	85.2%	104%	95.9%	100%	98.2%
C/C(=C(\c1ccc(O)cc1)c1ccc(OCCN2CCCCCC2)cc1)c1ccc(Cl)cc1	-86.4% (active)	5.91% (active)	-80.3% (active)	-85% (active)	-87.4% (active)	-62.5% (active)	-93.7% (active)	-91.8% (active)	-81.8% (active)	-86.5% (active)
COc1cccc2c1C=CC1(O2)Oc2cccc(OC)c2C=C1C (stereo not given)	31.5%	8.28% (active)	60.4%	0.892% (active)	-18.2% (active)	55.3%	6.46% (active)	-9.43% (active)	73.9%	1.02% (active)
C#C[C@]1(O)CC[C@H]2[C@@H]3CC=C4c5sc(Nc6ccc(C)cn6)nc5CC[C@]4(C)[C@H]3CC[C@@]21C	27.9%	-2.56% (active)	-31.4% (active)	-1.2% (active)	-78.6% (active)	-7.73% (active)	-70.2% (active)	-66.8% (active)	-42.8% (active)	-48.8% (active)
CNC(=O)Nc1ccc(Nc2cc(-c3ccc(-n4cccn4)cc3)[nH]n2)c(C)c1	105%	95.5%	125%	123%	141%	103%	109%	98.7%	115%	126%
CCOP(=O)(OCC)OC[C@]12CCC(C)(C)C[C@H]1C1=CC[C@@H]3[C@@]4(C)CC[C@H](OP(=O)(OCC)OCC)C(C)(C)[C@@H]4CC[C@@]3(C)[C@]1(C)CC2	83.1%	28.9%	62.6%	50.2%	74.9%	73.1%	51.8%	66.9%	55%	51.9%
O=S(=O)(NCCCNc1nccc(-c2[nH]c(-c3ccccc3)nc2-c2ccc(F)c(O)c2)n1)c1ccccc1	113%	60.6%	-4.84% (active)	81.7%	121%	90.7%	96.9%	105%	22.4%	27.8%
CSc1ccc(/C(=N/N=C(N)N)c2ccc(Cl)cc2)cc1	9.65% (active)	1.76% (active)	22.5%	7.57% (active)	16.5%	19.3%	8.73% (active)	-10.3% (active)	57.8%	-90.9% (active)
CCOC(=O)c1c(NCC(=O)Nc2cccc([N+](=O)[O-])c2)sc(C(C)=O)c1C	-13.9% (active)	8.15% (active)	-21.8% (active)	10.3%	-86.5% (active)	-17.6% (active)	-11.7% (active)	-28.8% (active)	-11.9% (active)	-81.7% (active)
Brc1ccc2[nH]cc(-c3nn4cc(-c5nccs5)nc4s3)c2c1	20.8%	13.1%	-7.45% (active)	-13.5% (active)	-46.4% (active)	31.7%	37.1%	29.7%	56.8%	13.3%
CCCCCN1C(=O)/C(=c2\sc3n(c2=O)C2C(NN=3)N(CC)C(=O)N2CC)c2cccc(C)c21 (stereo not given)	76.6%	16.2%	51.6%	62.4%	15.1%	56.9%	45%	23.8%	79.8%	51.4%
COc1ccc2c(c1)C=CC1(O2)Oc2ccc(OC)cc2C=C1C (stereo not given)	34.1%	8.41% (active)	55.2%	2.14% (active)	-12.3% (active)	54.4%	7.92% (active)	-11% (active)	73%	3.03% (active)
COc1ccc([C@@H]2C(=O)N(c3cc(OC)c(OC)c(OC)c3)[C@H]2c2ccc(OC)c(O)c2)cc1	10.9%	12.7%	69.5%	28.8%	16.7%	25.2%	17.9%	5.74% (active)	56.6%	12.6%
